Compounds with a hit are over-represented: about 3.1% of the library has one in this group of screens.
Nrf2 block: Nrf2 qHTS screen for inhibitors. AID 504444, 2011. 2.1% of 360,000 active. A549 ARE-Fluc reporter, luciferase luminescence, 18-24 h. Potency, µM (titrated, usually from 46 µM), for the others: at the top dose activity change, negative = inhibition, actives largely listed as inhibitors; note: potency is the fitted concentration of half-maximal effect; % is set by controls: 0 for no effect and ±100 for the full control effect; nearly all actives have a fitted effect of over 60% in size
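Nrf2 function is reported as luminescence of an ARE-controlled luciferase in A549 cells. Compounds were tested at several concentrations, and a CellTiter-Fluor read on the same wells flagged cytotoxicity.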
rTrxR1 inhibitor: qHTS Assay for Inhibitors of Mammalian Selenoprotein Thioredoxin Reductase 1 (TrxR1): qHTS; AID 588453, 2011; Thioredoxin reductase 1, cytoplasmic (Rattus norvegicus), O89049; Potency, µM (highest dose often 114 µM), without a hit: top-dose activity change, negative = inhibition, most hits filed as inhibitors; 1% of 390,000 active; recombinant rTrxR1, NADPH fluorescence consumption, selenite substrate; note: potency is the fitted concentration of half-maximal effect; % is set by controls: 0 for no effect and ±100 for the full control effect; nearly all actives have a fitted effect of over 65% in size
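Rat TrxR1 (90 nM in the dispensed reagent) was pre-reduced with 400 uM NADPH for 5 min at room temperature, then incubated with compound for 15 min. After 400 uM selenite was added, NADPH fluorescence (Ex 340/Em 450 nm) was followed for 8 min.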
TrxR1 substrate: qHTS Assay for Substrates of Mammalian Selenoprotein Thioredoxin Reductase 1 (TrxR1): qHTS | Potency, µM (series often up to 114 µM), inactives show at the highest dose activity change, negative = substrate turnover | purified TrxR1 substrate turnover, NADPH consumption readout | 0.01% of 390,000 active | Thioredoxin reductase 1, cytoplasmic (Rattus norvegicus), O89049; note: potency is the fitted concentration of half-maximal effect; % is set by controls: 0 for no effect and ±100 for the full control effect; nearly all actives have a fitted effect of over 50% in size
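Rat TrxR1, dispensed at 90 nM, was prereduced with 400 uM NADPH (final) for 5 min at ~22 deg C, then incubated with compound 15 min before 400 uM selenite. A first-read NADPH fluorescence drop versus no-compound background flagged substrates.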
mIDH1 inhibitor: qHTS for Inhibitors of mutant isocitrate dehydrogenase 1 (IDH1): qHTS; Isocitrate dehydrogenase [NADP] cytoplasmic (Homo sapiens), O75874; IDH1-R132H enzyme, NADPH consumption, diaphorase/resazurin fluorescence; Potency, µM (series often up to 76.6 µM), for the others: top-dose activity change, negative = inhibition, usual class: inhibitors; 0.093% of 390,000 active; note: potency is the fitted concentration of half-maximal effect; % is set by controls: 0 for no effect and ±100 for the full control effect; nearly all actives have a fitted effect of over 65% in size
Target sequence (O75874 whole entry R132H, stated change not applied): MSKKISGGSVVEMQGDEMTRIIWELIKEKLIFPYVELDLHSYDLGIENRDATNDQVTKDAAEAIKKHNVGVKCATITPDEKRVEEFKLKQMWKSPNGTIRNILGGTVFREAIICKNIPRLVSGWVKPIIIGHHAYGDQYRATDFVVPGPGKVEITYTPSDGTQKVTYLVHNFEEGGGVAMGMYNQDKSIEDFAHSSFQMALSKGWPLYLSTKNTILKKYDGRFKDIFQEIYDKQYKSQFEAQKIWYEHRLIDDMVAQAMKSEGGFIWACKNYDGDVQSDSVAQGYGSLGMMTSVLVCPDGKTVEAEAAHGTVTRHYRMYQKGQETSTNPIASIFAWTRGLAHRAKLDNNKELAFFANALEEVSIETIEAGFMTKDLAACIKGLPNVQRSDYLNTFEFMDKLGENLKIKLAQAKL
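IDH1-R132H (0.5 ug/mL) preincubated 30 min with compound, then NADPH (0.016 mM) and alpha-KG (2 mM) added; 80 min at RT, pH 7.5. Remaining NADPH coupled via diaphorase/resazurin to fluorescence (540/590 nm); concentration-response curves normalized to no-enzyme control.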
A549 tox: Nrf2 qHTS screen for inhibitors: counterscreen for cytotoxicity | A549 ARE-Fluc cells, CellTiter-Fluor viability, 18-24 h | Potency, µM (top dose mostly 46 µM), for inactives: top-dose activity change, negative = cytotoxicity, usual class: inhibitors | 0.16% of 390,000 active; note: potency is the fitted concentration of half-maximal effect; % is set by controls: 0 for no effect and ±100 for the full control effect
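A549 ARE_Fluc cells in 5% FBS OPTI-MEM were exposed to compounds in concentration-response for 18-24 h at 37 deg C. Viability was read by CellTiter-Fluor fluorescence (Ex 405/Em 525) after 30 min, before the luciferase read.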
Mito fusion act: qHTS Assay for Small Molecule Inhibitors of Mitochondrial Division or Activators of Mitochondrial Fusion; S. cerevisiae fusion-defective mutant growth rescue, CellTiterGlo 48 h; Potency, µM (top dose mostly 46.1 µM), for inactives: top-dose growth rescue (activation), most hits filed as activators; 0.23% of 320,000 active; AID 485298, 2010; note: potency is the fitted concentration of half-maximal effect; % of control where 0% means no effect; nearly all actives have a fitted effect of over 45% in size
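S. cerevisiae fusion-defective temperature-sensitive mutants (e.g. fzo1-1, mgm1-5) grown 48 h at 37C in YPEG (ethanol/glycerol non-fermentable) medium with 23 nl compound per well; growth rescue read as CellTiterGlo luminescence.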
Resorufin autofl: qHTS for Inhibitors of mutant isocitrate dehydrogenase 1 (IDH1): Cherrypicks Autofluorescence Interference; Resorufin detection reagent fluorescence interference, cell-free; 750 tested, under 10 active; shares compounds with mIDH1 inhibitor; inhibition of signal, % at 51.2 µM; AID 623980, 2012;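 note: 0% = wells with normal resorufin and full inhibition = wells lacking resorufin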
WT IDH1 inh: qHTS for Inhibitors of mutant isocitrate dehydrogenase 1 (IDH1): Cherrypicks in WT IDH1; shares compounds with mIDH1 inhibitor; WT IDH1 enzyme, NADPH diaphorase/resazurin fluorescence; Potency, µM (titrated, usually from 115 µM), without a hit: top-dose activity change, negative = inhibition, actives largely listed as inhibitors; 9% of 750 active; AID 623995, 2012;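 note: potency is the fitted concentration of half-maximal effect; 0% = full WT IDH1 enzyme control and full inhibition = no enzyme wells; nearly all actives have a fitted effect of over 55% in size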
Target sequence (O75874 whole entry, looked up): as the sequence (O75874 whole entry R132H, stated change not applied) above, with H132R counted along it
IDH1 R132H conf: qHTS for Inhibitors of mutant isocitrate dehydrogenase 1 (IDH1): Confirmation of Cherrypicks; IDH1 R132H enzyme, NADPH diaphorase/resazurin fluorescence; 83% of 750 active; Potency, µM (doses to about 76.6 µM), inactives show at the highest dose activity change, negative = inhibition, actives largely listed as inhibitors; shares compounds with mIDH1 inhibitor; note: potency is the fitted concentration of half-maximal effect; nearly all actives have a fitted effect of over 50% in size
* = called active by the depositor; ? = inconclusive; . = not tested or not shown; [ ] = remark or other dose. Calls come from the whole dose curve; as a rule, active = well fitted curve in the direction sought with a large enough effect; inconclusive = small, poorly fitted or top-dose-only effect, or another doubt; inactive = no such curve, though single readings can be large; an effect the other way counts as inactive or inconclusive.

SMILES | Nrf2 block | rTrxR1 inhibitor | TrxR1 substrate | mIDH1 inhibitor | A549 tox | Mito fusion act | Resorufin autofl | WT IDH1 inh | IDH1 R132H conf
Cc1ccc(C2=Nc3ccc(Br)cc3C(c3ccncc3)=NN2)cc1 | ? | 15%[57.1 µM] | -1%[57.1 µM] | 15µM* | -7% | 11% | 8 | 4% | 22µM*
CC1C/C(=C\c2cccnc2)C(=O)/C(=C/c2cccnc2)C1 (stereo unspecified) | -14% | 50µM* | -5% | ? | -10% | -6% | 1 | 6% | 45µM*
Cc1cc2c(s1)c1cnn(Cc3ccc(Cl)c(F)c3)c(=O)c1n2C | -6% | . | . | . | 0% | . | . | . | .
COc1ccc(-c2c(-c3ccsc3)oc(=O)c3cc(OC)c(OC)cc23)cn1 | -10% | 24% | 14% | 28µM* | -5% | . | 0 | -3% | 8.9µM*
O=C(Nc1ccc(S(=O)(=O)N2CCCCC2)cc1)c1ccncc1 | ? | 23%[57.1 µM] | 7% | 9% | -1% | -1% | . | . | .
CCOC(=O)c1ccc(N2C(=O)c3n[nH]c(C)c3C2c2ccccc2OC)cc1 (stereo unspecified) | 8.2µM* | 12% | -7% | ? | -2% | . | -6 | -2% | 35µM*
Cc1ccc(N(C(=O)c2ccco2)C(C(=O)NC2CCCC2)c2ccco2)c(C)c1 (stereo unspecified) | -3% | 5% | -1% | ? | -8% | 1% | 4 | 0% | 20µM*
O=C(O)c1ccccc1C(=O)Nc1ccccc1 | -2% | 14% | 6% | 4% | -7% | 4% | . | . | .
Cc1cc2nc(SCCOC(=O)Nc3cccc(Cl)c3)nc(C)c2cc1C | ? | 17%[57.1 µM] | -4%[57.1 µM] | -6% | -10% | 27% | . | . | .
O=C(O)CCn1c(=O)n(CCC(=O)O)c(=O)n(CCC(=O)O)c1=O | -2% | -1%[57.1 µM] | 0%[57.1 µM] | ? | 2% | 9% | 3 | 5% | -4%
CCOC(=O)CS(=O)(=O)c1nc(-c2ccccc2)cc(C(F)(F)F)n1 | ? | ? | 8%[57.1 µM] | -1% | ? | -9% | . | . | .
C=CCCn1c(Cl)c(C#N)sc1=O | 5% | ? | 11% | . | 2% | . | . | . | .
CCn1cc(C(=O)NCc2ccco2)c(=O)c2cc(S(=O)(=O)N3CC(C)CC(C)C3)ccc21 (stereo unspecified) | ? | 4% | 5% | 5.2µM* | -13% | 1% | 0 | 6% | 2.5µM*
CCOc1ccc(/C=C/c2nc(C#N)c(N(C)C)o2)cc1 | ? | 16% | 18% | 23% | 4% | . | . | . | .
NC(=O)CSc1oc(-c2ccco2)nc1S(=O)(=O)c1ccc(Cl)cc1 | -6% | ? | 12%[0.0914 µM] | 1% | -1% | 7% | . | . | .
c1ccc(N2CCN(c3ncnc4sc5c(c34)CCC5)CC2)cc1 | ? | 14% | 6% | 3% | 0% | ? | . | . | .
COc1ccc(S(=O)(=O)Nc2ccc(S(=O)(=O)Nc3ccc(F)cc3)cc2)cc1C | -18% | 5%[11.4 µM] | 5%[11.4 µM] | ? | -8% | 0% | -2 | 3% | 40µM*
CCCOc1ccc(C2c3c(-c4ccccc4O)n[nH]c3C(=O)N2Cc2ccncc2)cc1OCC (stereo unspecified) | -27% | -13% | 24% | ? | -3% | . | -5 | ? | 45µM*
CCCCCCC[n+]1c(/C=C/c2ccc(N(C)C)cc2)sc2ccccc21 | . | -25% | 1% | . | . | . | . | . | .
O=C(Nc1cc(F)ccc1F)C1COc2ccccc2C1 (stereo unspecified) | . | 24%[57.1 µM] | 1%[57.1 µM] | -8% | 5% | . | . | . | .
CCN(CC)C(=O)c1sc2c(c1C)c(=O)n(CCc1ccccc1)c(=O)n2Cc1cc(C)ccc1C | . | 12%[57.1 µM] | 2%[57.1 µM] | 10µM* | -3% | . | -8 | -2% | 8.9µM*
Cc1cc(C)cc(NC(=O)CSc2ccc(-c3ccco3)nn2)c1 | ? | -59% | 10%[57.1 µM] | 11% | 1% | 9% | . | . | .
CC1(C)Cc2c(c(N3CCOCC3)nc3sc4c(NN)ncnc4c23)CS1 | ? | 2% | -4% | 23µM* | -25% | 0% | -5 | ? | 14µM*
CC(C)(C)n1ncc2c(=O)n(Cc3c(F)ccc(Cl)c3Cl)cnc21 | . | 21% | 4% | . | . | . | . | . | .
CCc1nc2nc(C)c(NS(=O)(=O)c3ccc(C(C)(C)C)cc3)c(=O)n2[nH]1 | 12% | 10% | 2% | ? | 0% | . | . | . | .
